The record followed here is PubChem BioAssay (NCI).

Several values for one entry are separate records, joined by “and”; a condition that tells them apart may be missing. Equal values may be shown once. About 83,000 compounds went through this panel and 20% of them were active in at least one assay; those are over-represented in the sample as a whole.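 Each cell line was grown in a 96-well plate and treated with one concentration of compound for 48 hours. Values below 10 were considered active.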 Activity calls are given as the source filed them.

In the first assay the test system is OVCAR-4 ovarian. In words: NCI-60 one-dose screen, 48 h (100 = growth as untreated, 0 = no growth, -100 = all killed). Conditions: 4.75 µM. The procedure:
Growth inhibition of the OVCAR-4 human tumor cell line is measured as a screen for anti-cancer activity. Cells are grown in 96 well plates and exposed to the test compound for 48 hours. Compounds are tested at a single concentration, which is 10^-5 M for most compounds. The reported endpoint is percent growth (GI% or GIPRCNT), where numbers from 0 - 100% represent growth inhibition, and numbers from -100% - 0 represent cell death. For example, a value of 40 represents 60% growth inhibition. A value of 0 means no net growth occurred over the course of the experiment. A value of -40 indicates 40% of cells at the beginning of the experiment died by the end of the experiment. A value of -100 means all cells are dead at the end of the experiment.
NCI-60 Human Tumor Cell Lines Screen was performed using the standard one-dose NCI protocol, which is described in more detail at https://dtp.cancer.gov/discovery_development/nci-60/default.htm.
Compounds with GIPRCNT values below 10 were considered active. Activity score was based on GIPRCNT using the following formula: […]
Score is 0 for GIPRCNT values of 100 or above, 50 for GIPRCNT values of 0, and 100 for GIPRCNT values of -100.
Take `CC(=O)OCC1OC([S-])C(OC(C)=O)C(OC(C)=O)C1OC(C)=O.[Au+].c1ccc(CN2[CH-]N(Cc3ccccc3)C(c3ccccc3)=C2c2ccccc2)cc1`: the growth was 12.6% (inactive).

Still in this assay, the particulars now being: 10 µM.
Take `CC(=O)OCC1OC([S-])C(OC(C)=O)C(OC(C)=O)C1OC(C)=O.[Au+].c1ccc(CN2[CH-]N(Cc3ccccc3)C(c3ccccc3)=C2c2ccccc2)cc1`: the growth is 34.2% (inactive).

Staying with this assay, now noted: 10 µM unless noted.
In the case of `Oc1cc(Cl)ccc1Oc1ccc(Cl)cc1Cl`, the growth was 29.9% (inactive). With `COc1ccc(N)cc1OC`, the growth is 96.8% (inactive). On the same count and under the same terms, then `CCCCOCCOP(=O)(OCCOCCCC)OCCOCCCC`, with 114% (inactive); and `N#CCC(=O)c1ccccc1`, with 109% (inactive).

For the molecule `CSc1cc(/C=C(\C)[C@@H]2C[C@@H]3O[C@]3(C)CCC[C@H](C)[C@H](O)[C@@H](C)C(=O)C(C)(C)[C@@H](O)CC(=O)O2)n(CCNC(=O)OC(C)(C)C)n1`, the growth was 82.4% (inactive). As for `C=C1C(=O)OC2CC3(C)OC3C3OC3C3=CC(OC3=O)C12` (stereo not given), the growth is 60% (inactive) and 92.5% (inactive).

Regarding `C/C(=C\c1ccn(-c2ccc(N)c(C(F)(F)F)c2)n1)[C@@H]1C[C@@H]2O[C@]2(C)CCC[C@H](C)[C@H](O)[C@@H](C)C(=O)C(C)(C)[C@@H](O)CC(=O)O1`, the growth is 55.1% (inactive). As to `C/C(=N/OC(=O)N(C)C)c1ccc(Cl)c(Cl)c1`, the growth is 119% (inactive). Regarding `CC1=CC(=Nc2ccc(N(CCCl)CCCl)cc2)C=C(C)C1=O`, the growth is -35.7% (active). On the same count and under the same terms, the result for `C=CCOC(=O)C(Br)CC` (stereo not given) reads 108% (inactive); that for `CC[C@H](C)[C@H](NC(=O)[C@H]1CCCCN1C)C(=O)N(C)[C@H](CCc1nc(C(=O)N[C@@H](Cc2ccccc2)C[C@H](C)C(=O)O)cs1)C(C)C`, 43.8% (inactive). As for `CC[C@H](C)[C@H](NC(=O)CN(C)C)C(=O)N(C)[C@H](C[C@@H](OC(C)=O)c1nc(C(=O)NC23CC(C(=O)OC)(C2)C3)cs1)C(C)C`, the growth was 47.9% (inactive). For `N#CC(NC(=O)CCl)=C(Cl)Cl`, the growth is 21.1% (inactive). Still for that read-out and setting: the result for `CCCn1cc2c3c(cccc31)[C@H]1C[C@@H](C)CN(C)[C@@H]1C2` reads 80.6% (inactive); that for `CC/C(Cc1ccccc1)=C(\c1ccc(OCCN2CCCC2)cc1)c1ccc(OC(=O)NCc2ccccc2)cc1`, 59.9% (inactive). On the same count and under the same terms, then `O=[N+]([O-])c1ccc(OCc2ccc(S(=O)(=O)F)c(Cl)c2)c(Cl)c1`, with 102% (inactive); and `C[C@H](O)CCC(=O)c1ccoc1`, with 117% (inactive); and `CCCN1C(=O)NC(=O)C(CC)(N2C(=O)c3c(F)c(F)c(F)c(F)c3C2=O)C1=O` (stereo not given), with -43.1% (active). The same measure, in the same setting: the result for `O=C(O)C1C(C(=O)O)C2(Cl)C(Cl)=C(Cl)C1(Cl)C2(Cl)Cl` (stereo not given) reads 105% (inactive) and 110% (inactive). With `C(=NC1CCCCC1)=NC1CCCCC1`, the growth was 107% (inactive) and 59.9% (inactive).

As to `Cc1ccc(NC2=N[C@]34CC(=O)CC[C@]3(C)[C@H]3CC[C@]5(C)C(=O)CC[C@H]5[C@@H]3C[C@@H]4S2)c(C)c1`, the growth is 59.6% (inactive). `CC1(C)N(Nc2ccccc2)C(=O)C2CCCN21` (stereo not given): the growth was 70.8% (inactive).

As for `CC(=O)c1cccc(S(=O)(=O)F)c1`, the growth was 114% (inactive). Same read-out and setting: the result for `C[N+]1(CC#CC[N+]2(C)CCCC2)CCCC1` reads 105% (inactive).

With `CC[C@H](C)[C@H](NC(=O)c1ncccn1)C(=O)N(C)[C@H](C[C@@H](OC(C)=O)c1nc(C(=O)N[C@@H](Cc2ccccc2)C[C@H](C)C(=O)OC)cs1)C(C)C`, the growth was 50.6% (inactive). Same read-out and setting: then `N[C@@H](CCC(=O)CCl)C(=O)O`, with 112% [20 µM] (inactive); and `C#Cc1cccc(Nc2nc(Cl)nc3cc(NC(=O)CF)ccc23)c1`, with 108% (inactive); and `COc1ccc2c(c1)c(-c1nc(-c3cn(C)c4ncccc34)cs1)cn2CCCCN1CCOCC1`, with 60.2% (inactive).

As for `CCOC(=O)c1cncn1C(C)c1ccccc1` (stereo not given), the growth was 109% (inactive). In the case of `O=P1(N(CCCl)CCCl)NCCCO1` (stereo not given), the growth was 111% (inactive).

Take `O=[N+]([O-])c1ccc(P(=O)(O)O)cc1`: the growth is 96.2% (inactive).

For `COc1ccc(N)cc1N`, the growth was 97.6% (inactive).

`CC[C@H](C)[C@H](NC(=O)C12CC(NC)(C1)C2)C(=O)N(C)[C@H](C[C@@H](OC(C)=O)c1nc(C(=O)N[C@@H](Cc2ccccc2)C[C@H](C)C(=O)OC)cs1)C(C)C`: the growth is 50.3% (inactive). On the same count and under the same terms, the result for `CC[C@H](C)[C@H]1O[C@]2(C=C[C@@H]1C)C[C@@H]1C[C@@H](C/C=C(\C)[C@@H](O[C@H]3C[C@H](OC)[C@@H](O[C@H]4C[C@H](OC)[C@@H](NC)[C@H](C)O4)[C@H](C)O3)[C@@H](C)/C=C/C=C3\CO[C@@H]4[C@H](O)C(C)=C[C@@H](C(=O)O1)[C@]34O)O2` reads -1.85% (active); that for `CC(=O)Cc1ccc2c(c1)OCO2`, 135% (inactive); that for `Cc1cc(NC(=O)NCCCOc2ccc(N3C(N)=NC(N)=NC3(C)C)cc2Cl)ccc1S(=O)(=O)F`, 34.5% (inactive). In the case of `CO[C@H]1[C@H](O[C@@H]2C[C@@H]3C/C=C/C(=O)O[C@@H](CO)C[C@H](O)[C@@H]4C[C@H](C)[C@H](C/C=C\C=C\[C@H](C)C[C@H](C2)O3)O4)O[C@@H](C)[C@H](O)[C@H]1O`, the growth was 30.1% (inactive). Same read-out and setting: the result for `O=C(O)C(O)c1ccc(Cl)cc1` (stereo not given) reads 102% (inactive) and 109% (inactive).
